From PubChem BioAssay (NCI)
About 79,000 compounds went through this panel and 15% of them were active in at least one assay; those are over-represented in the sample as a whole. Values without a mark were called inactive. No stated cut-off is given here; in the data, active means growth inhibition above about 70%; inactive means the rest.

Assay: NCI Yeast Anticancer Drug Screen. Data for the cln2 rad14 strain (AID 165);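 further: 0% = growth equal to vehicle treated cultures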
Conditions: S. cerevisiae cln2 rad14 strain, at 50.0 µM, active compounds read high
In short: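 Readout is yeast growth inhibition versus vehicle-treated controls, using a strain with cln2 and rad14 alterations exposed to compound.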
`CC(C)(C)C1CC[C@H]2c3c([nH]c4ccc(Br)cc34)[C@H]3C(=O)N(c4ccccc4)C(=O)[C@H]3[C@H]2C1` (stereo partly drawn) gave a growth inhibition of 29.4%.
For `O=C(/C=C/c1ccccc1)OCCCl`, the growth inhibition was -14.1%.
Work on `Cn1cccc1/C=N/N=C(/N)NO` yielded a growth inhibition of -4.5%.
Compound `COc1ccc2ccccc2c1I` has a growth inhibition of 10.7%.
In the case of `O=C1C(CO)=C[C@@H](O)[C@H]2O[C@@H]12`, the growth inhibition is reported as 6.8%.
In the case of `CCOC(CNCCC(=O)OC)OCC`, the growth inhibition is reported as -8%.
`CCCCNc1nc2ccccc2c2c1ncn2CC(C)C` showed a growth inhibition of 23.5%.
Work on `CC1CCOC(C)(Cc2ccccc2)O1` (stereo not drawn) yielded a growth inhibition of -58.8%.
`CC(=O)c1c(O)ccc2c(C)cc(=O)oc12` gave a growth inhibition of 3.1%.
With `O=C1NC2(CCN(CCCC3(c4ccc(F)cc4)OCCO3)CC2)Oc2ccccc21` the growth inhibition was -11.6%.
`CCOP(=O)(OCC)OC1CC(n2cnc3c(N(CC)CC)ncnc32)OC1CO[Si](C)(C)C(C)(C)C` (stereo not drawn) showed a growth inhibition of 38.8%.
`CC(=O)/C=C1/NC(C(=O)c2ccccc2)=CNC1c1ccccc1` (stereo not drawn) gave a growth inhibition of -14.5%.
Work on `CCOC(=O)c1c(NCc2ccccc2)n(-c2ccccc2)c(=S)n(-c2ccccc2)c1=O` yielded a growth inhibition of 32.1%.
With `CCOC(=O)C1(C)CCCc2sc(N)c(C#N)c21` (stereo not drawn) the growth inhibition was -6.45%.
In the case of `Nc1c(O)cccc1C(=O)O`, the growth inhibition is reported as 3.95%.
`Cc1cc(C)c(C2CC(O)C(CO)O2)cc1C` (stereo not drawn) gave a growth inhibition of 14.1%.
For `Nc1ccc(S(=O)(=O)NCCS(=O)(=O)O)cc1`, the growth inhibition was -29.3%.
Work on `Cc1nn(C(=O)c2ccncc2)c2c1C(c1ccccc1)SC(N)=N2` (stereo not drawn) yielded a growth inhibition of 9.55%.
